# Screening data as filed in PubChem.
# Sampled rows, rich in hits. Any-hit rate of the full collection: about 3.9%.
# SKKanGAS inh = S. pyogenes SKKanGAS growth inhibitors in kanamycin, primary screen, streptokinase expression inhibitor project, SKKanGAS strain, BacTiter-Glo luminescence; 6 h; inhibition, % at 7.5 µM; 300,000 compounds, 1.3% hits;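 active = mean replicate score, as percent of positive control median, at least 50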;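 also: strain carries kanamycin resistance gene driven by streptokinase promoter and grows in 40 µg/ml kanamycin; loss of luminescence reflects streptokinase promoter inhibition or plain growth inhibition; 0% = median of DMSO wells and 100% = positive control at its reference dose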
# TPT1 inh = Candida albicans TPT1 enzyme inhibitors, primary screen, biochemical, fluorescence polarization; AID 1962, 2009; inhibition, % at 5 µM; tRNA 2'-phosphotransferase TPT1 (Candida albicans SC5314); 300,000 compounds, 0.81% hits; recombinant caTPT1, FP RNA substrate dephosphorylation;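 active = inhibition above the mean of all tested compounds plus 3 SD, set per screening campaign, cut at about 24% in these data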;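 also: plate controls were DMSO alone for no effect and ferristatin control at 100 nM for full effect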
# Platelet DG rel = inhibitors of platelet dense granule secretion, primary screen, cell-based, MLPCN, human platelets; human platelet-rich plasma, SFLLRN dense granule ATP release, luminescence; inhibition, %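 (compounds screened at 7.5 µM in platelet-rich plasma)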; 300,000 compounds, 0.22% hits;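 active = mean replicate score, as percent of positive control, at or above 50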
# PHOSPHO1 inh = PubChem AID 1565; Phosphoethanolamine/phosphocholine phosphatase (Homo sapiens), Q8TCT1; recombinant PHOSPHO1, absorbance phosphatase assay; inhibition, % at 13.3 µM; 290,000 compounds, 1.1% hits; in the data active = inhibition above about 60%
# Target sequence (Q8TCT1 whole entry, looked up): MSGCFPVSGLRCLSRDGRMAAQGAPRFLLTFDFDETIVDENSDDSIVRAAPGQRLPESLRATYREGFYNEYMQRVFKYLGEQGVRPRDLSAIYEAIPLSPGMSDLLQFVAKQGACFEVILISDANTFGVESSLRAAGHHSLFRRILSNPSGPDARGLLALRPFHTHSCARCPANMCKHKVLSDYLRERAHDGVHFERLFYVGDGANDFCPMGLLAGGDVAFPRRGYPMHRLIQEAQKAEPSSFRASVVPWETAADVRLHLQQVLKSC
# Rtt109 HAT inh = inhibitors of C. albicans Rtt109/Vps75 HAT, primary screen, biochemical, ThioGlo CoA-SH fluorescence, plate reader; purified Rtt109/Vps75, 4 h; inhibition, % at 34.9 µM; 330,000 compounds, 0.16% hits; AID 540336, 2011;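 active = inhibition of at least 50% in every replicate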
# WT yeast gro inh = growth inhibition of WT strain, primary screen, mitochondrial fusion inhibitor project, WT and mutant strains, chemical genetic; 190,000 compounds, 2.1% hits; mitochondrial fusion phenotypic screen; AID 1362, 2008; inhibition, % at 10 µM; in the data active = inhibition above about 58%; tested in S. cerevisiae
# The depositor's hits bear a star; u = inconclusive; x = not tested or not shown.
SMILES,SKKanGAS inh,TPT1 inh,Platelet DG rel,PHOSPHO1 inh,Rtt109 HAT inh,WT yeast gro inh
O=c1[nH]c2cc(Cl)ccc2n(CCNc2ncc(C(F)(F)F)cc2Cl)c1=O,0,2,-23,42,10,-5
CC1CCN(c2ccc3c(c2)S(=O)(=O)c2cccc(C(=O)NC4CC4)c2C3=O)CC1,x,x,x,x,-10,x
COc1ccc(CN(C)C(=O)c2cnc(C)cn2)c(OC)c1OC,-4,-2,10,24,6,x
Cc1cc(C)c2ccc(N)nc2c1O,99*,-4,-3,20,9,5
O=C1NC(=S)SC1=Cc1ccccc1Cl,x,x,x,x,2,x
Cc1cccc(C)c1NC(=S)NCCSc1ccc(Cl)cc1,45,-4,-5,6,7,80*
NS(=O)(=O)c1ccc(NC(=O)COc2ccc(Cl)cc2)cc1,-7,0,-15,18,0,x
O=C(Nc1cccc(F)c1)C1CCCN(S(=O)(=O)c2cccc3cccnc23)C1 (centres undefined),-12,-2,11,49,-3,x
Cc1ccc(N=N/C(=C\O)C(=O)c2ccc(Cl)cc2)cc1,u,-2,6,28,4,97*
COc1cc2c(C(=O)NCc3ccc(C)o3)cn(CC(C)C)c(=O)c2cc1OC,-7,-4,-4,45,12,74*
S=c1[nH]nc(-c2cc(-c3ccccc3)n[nH]2)n1/N=C/c1ccc(Cl)c(Cl)c1,22,0,-1,-10,0,x
CN(C)CC(C)(C)CNS(=O)(=O)c1ccc(Cl)cc1,4,-1,0,-2,1,18
COc1ccccc1-n1cc(-c2ccc(Cl)cc2)[nH]c1=O,-1,1,105*,-13,1,4
Cc1cc(N2CCN(c3ccccc3)CC2)n2cc(-c3ccccc3)nc2n1,7,-6,1,29,23,29
NC(=O)NC(=O)CSc1nc2sc(-c3ccccc3)cc2c(=O)n1-c1ccccc1,62*,1,1,6,-2,-28
N/C(=N\OC(=O)c1cccc2ccccc12)c1ccc(Br)cc1,-4,-3,3,10,0,77*
O=C(NC1CCOc2ccccc21)C1CCCC1 (centres undefined),-1,-4,-1,11,-6,x
O=c1cc(N=Nc2ccc(Cl)cc2)[nH]c(=O)[nH]1,97*,-1,7,46,2,x
COc1ccc(C(=O)OCC(=O)NCC2CCCCC2)cc1F,x,x,x,x,3,x
O=[N+]([O-])c1ccc(NN=Cc2cccc3ccccc23)cc1,x,x,x,x,-5,x
N#CC1=C(N)NC(SCC(=O)c2ccc(Br)cc2)=C(C#N)C12CCCCC2,14,2,7,10,15,78*
NC(=S)n1[nH]c(-c2ccc([N+](=O)[O-])cc2)c(N=Nc2cccc(Cl)c2)c1=O,22,x,6,-26,13,75*
O=C(O)c1ccc(N2C(=O)c3[nH]nc(-c4ccccc4)c3C2c2ccccc2)cc1 (centres undefined),-2,1,7,-16,7,-2
COc1cccc(NC(=O)[C@H](C)NC(=O)N2CCn3c2nc2ccccc23)c1,-4,-2,8,65*,1,x
COc1ccc(C(CNC(=O)C(=O)NC2CCCCC2)N2CCN(C)CC2)cc1 (centres undefined),-1,-1,23,x,2,x
COc1ccc(NC(=S)N(Cc2ccccn2)Cc2ccccc2Cl)cc1,5,-2,5,-19,-1,75*
CCOc1cc(CNn2cn[nH]c2=S)cc(Cl)c1OCc1ccccc1F,12,-3,-7,14,7,69*
